Among the data in PubChem BioAssay (EPA / NIEHS) are outcome and AC50 values, retold here.

Read-out in test [1]: Tissue Factor, F3 (gene 2152)
The test can be described thus: BSK_CASM3C_TissueFactor: BioMAP Diversity Plus: CASM3C Assay for Tissue Factor Biomarker Activity (AID 2283052).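 Further: cell surface tissue factor protein level read by ELISA.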 Conditions: primary human coronary artery smooth muscle cells; actives raise or lower the signal.

Read-out in test [2]: Interferon-gamma inducible Protein 10 (IP10), CXCL10 (gene 3627)
The test is described as follows: BSK_hDFCGF_IP10: BioMAP Diversity Plus: hDFCGF Assay for Interferon-gamma inducible Protein 10 (IP10) Biomarker Activity (AID 2283053). Conditions: primary human foreskin fibroblasts; actives raise or lower the signal. The method, boiled down:
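Human foreskin fibroblast primary cells (hDFCGF system) were dosed with chemical and assayed at 24 h; IP-10 measured by ELISA. Activity fitted bidirectionally relative to DMSO negative control as baseline.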

Read-out in test [3]: Urokinase-type plasminogen activator receptor (uPAR), PLAUR (gene 5329)
The test is described as follows: BSK_CASM3C_uPAR: BioMAP Diversity Plus: CASM3C Assay for Urokinase-type plasminogen activator receptor (uPAR) Biomarker Activity (AID 2283054).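 Further: cell-surface uPAR protein level quantified by ELISA.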 Conditions: primary human coronary artery smooth muscle cells; actives raise or lower the signal.

Read-out in test [4]: Vascular cell adhesion molecule 1 (VCAM1), VCAM1 (gene 7412)
The test can be described thus: BSK_CASM3C_VCAM1: BioMAP Diversity Plus: CASM3C Assay for Vascular cell adhesion molecule 1 (VCAM1) Biomarker Activity (AID 2283055).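 Further: VCAM-1 protein level quantified by ELISA on the cells.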 Conditions: primary human coronary artery smooth muscle cells; actives raise or lower the signal.

Read-out in test [5]: Collagen III, COL3A1 (gene 1281)
The test is described as follows: BSK_hDFCGF_CollagenIII: BioMAP Diversity Plus: hDFCGF Assay for Collagen III Biomarker Activity (AID 2283056). Conditions: primary human foreskin fibroblasts; actives raise or lower the signal. Summed up:
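Human foreskin primary fibroblasts were exposed to test chemicals for 24 h, after which collagen III was quantified by ELISA. Activity was fitted bidirectionally against DMSO as negative control and baseline.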

Read-out in test [6]: Epidermal growth factor receptor (EGFR), EGFR (gene 1956)
The test can be described thus: BSK_hDFCGF_EGFR: BioMAP Diversity Plus: hDFCGF Assay for Epidermal growth factor receptor (EGFR) Biomarker Activity (AID 2283057). Conditions: primary human foreskin fibroblasts; actives raise or lower the signal. The method, boiled down: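 Primary human foreskin fibroblasts were exposed to compound for 24 h, after which cell-surface EGFR was quantified by ELISA. Activity was fitted bidirectionally against the DMSO negative control as baseline.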

Read-out in test [7]: Interleukin-8 (IL8), CXCL8 (gene 3576)
The test can be described thus: BSK_hDFCGF_IL8: BioMAP Diversity Plus: hDFCGF Assay for Interleukin-8 (IL8) Biomarker Activity (AID 2283058). Conditions: primary human foreskin fibroblasts; actives raise or lower the signal. Summed up:
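hDFCGF human dermal fibroblasts; 24 h chemical exposure; IL-8 by ELISA; bidirectional curve fit vs DMSO baseline; gain or loss of signal scored.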

A short description of test [8]: BSK_hDFCGF_Proliferation: Cell Proliferation Assessment in the BioMAP Diversity Plus: hDFCGF Assay (AID 2283059).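 Further: curves fitted for both rise and fall of signal versus DMSO baseline.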 Conditions: primary human foreskin fibroblasts. The method, boiled down: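 Sub-confluent human foreskin fibroblast cultures receive test chemical […]. Relative cell number is quantified by sulforhodamine B staining (0.1%, after 10% TCA fixation) at 560 nm, with bidirectional fitting referenced to DMSO.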

Read-out in test [9]: Macrophage colony-stimulating factor (MCSF), CSF1 (gene 1435)
The test is described as follows: BSK_hDFCGF_MCSF: BioMAP Diversity Plus: hDFCGF Assay for Macrophage colony-stimulating factor (MCSF) Biomarker Activity (AID 2283060). Conditions: primary human foreskin fibroblasts; actives raise or lower the signal. Summed up: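 Human foreskin primary fibroblasts were treated with test chemical for 24 h, and M-CSF was then measured by ELISA. Data were fitted bidirectionally against DMSO as the negative control and activity baseline.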

Test [10] is described as follows: BSK_hDFCGF_SRB: Viability Assessment in the BioMAP Diversity Plus: hDFCGF Assay (AID 2283061).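 Further: cells exposed to compound for 24 h before the read.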 Conditions: primary human foreskin fibroblasts. Summed up:
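Human foreskin primary fibroblasts were treated with compound and assessed 24 h after dosing. Total protein was measured by sulforhodamine B staining (0.1% SRB after 10% TCA fixation, 560 nm read) as a cytotoxicity marker, with bidirectional fitting against DMSO baseline.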

Read-out in test [11]: TIMP metallopeptidase inhibitor 1 (TIMP1), TIMP1 (gene 7076)
The test can be described thus: BSK_hDFCGF_TIMP1: BioMAP Diversity Plus: hDFCGF Assay for TIMP metallopeptidase inhibitor 1 (TIMP1) Biomarker Activity (AID 2283062). Conditions: primary human foreskin fibroblasts; actives raise or lower the signal. The method, boiled down: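 Primary human foreskin fibroblasts in the hDFCGF system were dosed with compound for 24 h, then TIMP-1 was measured by ELISA. Activity was fitted bidirectionally relative to DMSO control; parallel SRB staining assessed cytotoxicity.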

Read-out in test [12]: Monokine induced gamma interferon (MIG), CXCL9 (gene 4283)
The test can be described thus: BSK_hDFCGF_MIG: BioMAP Diversity Plus: hDFCGF Assay for Monokine induced gamma interferon (MIG) Biomarker Activity (AID 2283063). Conditions: primary human foreskin fibroblasts; actives raise or lower the signal. The method, boiled down:
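ELISA read-out of MIG from primary human dermal fibroblasts 24 h post-dosing. Gain or loss of signal fitted bidirectionally, DMSO as baseline.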

Read-out in test [13]: Matrix Metallopeptidase 1 (MMP1), MMP1 (gene 4312)
The test can be described thus: BSK_hDFCGF_MMP1: BioMAP Diversity Plus: hDFCGF Assay for Matrix Metallopeptidase 1 (MMP1) Biomarker Activity (AID 2283064). Conditions: primary human foreskin fibroblasts; actives raise or lower the signal. Summed up:
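hDFCGF primary fibroblasts (human foreskin); chemical added; 24 h; MMP1 by ELISA; bidirectional fit vs DMSO.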

Read-out in test [14]: Vascular cell adhesion molecule 1 (VCAM1), VCAM1 (gene 7412)
The test is described as follows: BSK_hDFCGF_VCAM1: BioMAP Diversity Plus: hDFCGF Assay for Vascular cell adhesion molecule 1 (VCAM1) Biomarker Activity (AID 2283065). Conditions: primary human foreskin fibroblasts; actives raise or lower the signal. The method, boiled down:
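Primary human foreskin fibroblasts (hDFCGF system) were dosed with chemical and VCAM-1 was measured by ELISA 24 h later. Bidirectional curve fitting used DMSO as negative control and activity baseline.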

Read-out in test [15]: Plasminogen activator inhibitor-1 (PAI1), SERPINE1 (gene 5054)
The test can be described thus: BSK_hDFCGF_PAI1: BioMAP Diversity Plus: hDFCGF Assay for Plasminogen activator inhibitor-1 (PAI1) Biomarker Activity (AID 2283066). Conditions: primary human foreskin fibroblasts; actives raise or lower the signal. Summed up:
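Human foreskin fibroblasts in the hDFCGF system were dosed with compound for 24 h; PAI-1 was quantified by ELISA. Bidirectional curve fitting used DMSO as negative control and baseline.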

Read-out in test [16]: Intercellular Adhesion Molecule 1 (ICAM1), ICAM1 (gene 3383)
The test can be described thus: BSK_KF3CT_ICAM1: BioMAP Diversity Plus: KF3CT Assay for Intercellular Adhesion Molecule 1 (ICAM1) Biomarker Activity (AID 2283067). Conditions: primary human keratinocytes with fibroblasts; actives raise or lower the signal. Summed up: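 Human keratinocyte plus foreskin fibroblast primary co-culture was exposed to chemical for 24 h. ICAM-1 was then quantified by ELISA, and the data were fit bidirectionally against DMSO as the negative control and baseline.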

Read-out in test [17]: Interferon-gamma inducible Protein 10 (IP10), CXCL10 (gene 3627)
The test can be described thus: BSK_KF3CT_IP10: BioMAP Diversity Plus: KF3CT Assay for Interferon-gamma inducible Protein 10 (IP10) Biomarker Activity (AID 2283068). Conditions: primary human keratinocytes with fibroblasts; actives raise or lower the signal. The method, boiled down: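 ELISA read-out of IP-10 after 24 h chemical dosing of human skin primary co-culture (keratinocytes, foreskin fibroblasts). Gain or loss of signal relative to DMSO, bidirectional curve fit.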

Test [18] in a line: BSK_KF3CT_SRB: Viability Assessment in the BioMAP Diversity Plus: KF3CT Assay (AID 2283069).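 Further: fitted for both signal gain and loss against DMSO baseline.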 Conditions: primary human keratinocytes with fibroblasts. The method, boiled down:
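Keratinocytes co-cultured with foreskin fibroblasts (human primary); chemical added, 24 h; fix 10% TCA, stain 0.1% SRB, A560. Bidirectional fit vs DMSO.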

Read-out in test [19]: Interleukin-1 alpha (IL1a), IL1A (gene 3552)
The test is described as follows: BSK_KF3CT_IL1a: BioMAP Diversity Plus: KF3CT Assay for Interleukin-1 alpha (IL1a) Biomarker Activity (AID 2283070). Conditions: primary human keratinocytes with fibroblasts; actives raise or lower the signal. The method, boiled down: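 Chemicals were dosed onto co-cultured human keratinocytes and foreskin fibroblasts, IL-1a was quantified by ELISA at 24 h, and activity was fitted in both directions relative to DMSO controls.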

Read-out in test [20]: TIMP metallopeptidase inhibitor 2 (TIMP2), TIMP2 (gene 7077)
The test is described as follows: BSK_KF3CT_TIMP2: BioMAP Diversity Plus: KF3CT Assay for TIMP metallopeptidase inhibitor 2 (TIMP2) Biomarker Activity (AID 2283071). Conditions: primary human keratinocytes with fibroblasts; actives raise or lower the signal. Summed up:
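Human primary keratinocyte/foreskin fibroblast co-culture dosed with chemical and sampled at 24 h. TIMP-2 levels quantified by ELISA; bidirectional fitting against DMSO negative control as baseline.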

Activity calls are given as the source filed them. How the source made its calls: active means hit-call score of the fitted dose curve at least 0.9, where 1 is the maximum; inactive means score below 0.9.

As to `CCCCCCOCCO`, the outcome in [1], in [2], in test [3], in [4], in test [5] and in test [6] was inactive. The outcome in [7], in test [8], in [9], in test [10], in [11] and in [12] was inactive. Besides, the result in test [13], in test [14], in test [15], in test [16], in test [17] and in test [18] was inactive. The result in [19] and in test [20] was inactive.

Regarding `CC1(C)NC(=O)NC1=O`, the result in test [1], in test [2], in test [3], in test [4], in test [5] and in [6] was inactive. The result in test [7], in test [8], in test [9], in test [10], in test [11] and in [12] was inactive. For the same molecule, the outcome in test [13], in [14], in [15], in [16], in test [17] and in test [18] was inactive. Besides, the outcome in test [19] was inactive.

With `COc1ccc2c(c1)c(CC(=O)O)c(C)n2C(=O)c1ccc(Cl)cc1`, the outcome in test [1], in test [2], in [3], in [4], in [6] and in [7] was inactive. Also, the outcome in [9], in test [10], in test [11], in test [12], in test [13] and in [14] was inactive. The result in test [15], in [16], in [17], in test [18], in test [19] and in [20] was inactive. Also, the results for the AC50 in [5] and in [8] were 20 µM (active) and 13.1 µM (active), respectively.

On to `Cc1ccc(C(C)C)c(O)c1`, for which the result in test [1], in test [2], in [3], in test [4], in test [5] and in test [6] was inactive. Also, the result in test [7], in test [8], in test [9], in test [10], in [11] and in [12] was inactive. Also, the outcome in test [13], in [14], in test [15], in test [16], in test [17] and in test [18] was inactive. Also, the result in [19] was inactive.

For the molecule `COC(=O)c1ccc(O)cc1`, the outcome in [1], in test [2], in test [3], in [4], in test [5] and in test [6] was inactive. Moreover, the result in [7], in [8], in test [9], in test [10], in [11] and in test [12] was inactive. In addition, the result in test [13], in test [14], in test [15], in [16], in [17] and in test [18] was inactive. Also, the result in test [19] and in test [20] was inactive.

With `c1cc(-c2ccncc2)ccn1`, the outcome in test [1], in test [2], in test [3], in test [4], in test [5] and in test [6] was inactive. For the same molecule, the result in test [7], in [9], in test [10], in test [11], in test [12] and in test [13] was inactive. In addition, the outcome in [14], in test [15], in test [16], in test [17], in test [18] and in [19] was inactive.

With `C[C@]12C=CC(=O)C=C1CC[C@@H]1[C@@H]2C(=O)C[C@@]2(C)[C@H]1CC[C@]2(O)C(=O)CO`, the outcome in test [1], in test [2], in test [4], in test [5], in test [6] and in test [7] was inactive. The outcome in [8], in test [9], in test [10], in test [11], in test [12] and in test [13] was inactive. Moreover, the outcome in test [14], in test [15], in [16], in [17], in test [18] and in test [19] was inactive. For the same molecule, the result in test [20] was inactive. Also, the AC50 in test [3] is 0.239 µM (active).
